Assay outcomes deposited in PubChem BioAssay by several laboratories.
Shown are actives, neighbours in structure and some others; about 2% of the full set was active somewhere.
VLA-4 inh: inhibition in human VLA-4 binding assay, primary screen, VLA-4 allosteric modulator project, MLPCN library, flow cytometry, VLA-4 expressing cells | actives 0.2% (n = 330,000) | Integrin alpha-4 (Homo sapiens), P13612 | ligand binding flow cytometry | inhibition, % (about 7 µM as worked out from the volumes in the protocol); in the data active means inhibition above about 50%
Exocytosis inh: LAMP-1 surface exposure blockers, TALL-104 cells – cell-based, flow cytometry, MLPCN library, primary screen | AID 651702, 2012 | TALL-104 LAMP-1 surface exposure; cells stimulated with thapsigargin and PMA | actives 0.66% (n = 360,000) | inhibition, % at 10 µM;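 active means inhibition above about 55%, limit read from the data; inconclusive means no clear call, values can overlap the other calls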
ABCB6 inh MLPCN: ABCB6 transporter inhibitors, primary screen, K562-ABCB6 cells, flow cytometry, MLPCN library; actives 0.19% (n = 360,000); ATP-binding cassette sub-family B member 6 (Homo sapiens), Q9NP58; fluorescence ratio to DMSO, % at 10 µM; K562-ABCB6 porphyrin accumulation, 1 h; stronger effect = lower value;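 active means fluorescence ratio to DMSO below 75%, the collection mean minus 3 SD; inconclusive means too few cells collected in the well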;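 further: signal is porphyrin accumulated inside mitochondria; lower ratio means ABCB6 inhibition with less porphyrin fluorescence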
Rev-erbA mod: modulators of Rev-erb alpha DNA binding, primary screen, biochemical, FITC-DNA, fluorescence polarization, uHTS; Nuclear receptor subfamily 1 group D member 1 (Homo sapiens), P20393; Rev-erbα–FITC-DNA binding, 90 min; activity, % at 10 µM; actives 0.79% (n = 370,000); AID 1259318, 2017;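 active means activity above about 14%, limit read from the data; passing the limit was not always enough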
PG9 binder: binders of HIV-1 gp120 antibody PG9, primary screen, biochemical, TR-FRET; HIV-1 gp120 / PG9 antibody interaction; TR-FRET gp120-PG9 antibody binding; inhibition, % at 6.7 µM; actives 0.43% (n = 360,000); in the data active means inhibition above about 8.5%
NR1D1 mod conf: modulators of Rev-erb alpha DNA binding, confirmation, biochemical, FITC-DNA, fluorescence polarization, single point; shares compounds with Rev-erbA mod; 90 min; activation, % at 25 µM; actives 61% (n = 3,000); AID 1259319, 2017;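 active means activation at or above a set limit, or at least 3 SD above the negative control mean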
RORg counter: modulation of RORgamma DNA binding, dose response, counter-screen for Rev-erb alpha modulator project, biochemical, fluorescence polarization, FITC-DNA; actives 8% (n = 910); AID 1259320, 2017; IC50, µM; purified RORgamma protein-FITC-DNA binding; shares compounds with Rev-erbA mod;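 active means Compounds whose fitted half-maximal concentration for disrupting protein-DNA binding is below 10 micromolar; the record names Rev-erb in its text, so the target is in doubt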
A number is an active result; . = inactive; ? = inconclusive; / = no result given.

SMILES	VLA-4 inh	Exocytosis inh	ABCB6 inh MLPCN	Rev-erbA mod	PG9 binder	NR1D1 mod conf	others
Cc1c(-c2ccc(F)cc2)nc(N)c(C#N)c1-c1cccs1	.	.	.	78	.	53	RORg counter=3.2
CC1(C)CC(=O)C=C(c2ccc(Oc3ccccc3)cc2)C1=O	/	.	.	.	.	/
Clc1ccc(N2CCN(c3ncnc4c3oc3ccccc34)CC2)cc1	.	.	.	37	.	.
Cc1ccccc1/C=C/c1cc[n+](C)cc1	.	.	.	.	.	/
COc1ccc(C#Cc2ccc(C3=CC(=O)CC(C)(C)C3=O)cc2)cc1	/	.	.	153	.	51	RORg counter=.
O=c1[nH]c(SCc2n[nH]c(=S)n2-c2ccccc2)nc2ccccc12	.	.	.	.	.	/
CCOc1cc(N2CCOCC2)c(OCC)cc1NC(=O)c1[nH]c(C)c(C(C)=O)c1C	.	.	.	.	.	/
COc1ccc(C(=O)Nc2nc(C)c(C(C)=O)s2)cc1S(=O)(=O)N1CCOCC1	.	.	.	58	.	144	RORg counter=.
CNC(=S)N(CCc1c(C)[nH]c2ccc(F)cc12)Cc1ccco1	.	.	.	.	.	/
O=c1[nH]c(/C=C/c2ccccc2OC(F)F)nc2c1cnn2-c1ccccc1	.	.	.	23.8	.	.
Cc1ccc(C(=O)NNCC(=O)Nc2ccc(Cl)cc2F)cc1	.	.	.	18.2	.	.
CC(=O)NS(=O)(=O)c1ccc(Nc2ccc([N+](=O)[O-])c3nonc23)cc1	.	.	.	26.1	.	20.9
CCCN1C(=O)S/C(=C/c2ccc(N3CCOCC3)o2)C1=O	.	.	.	47	.	45	RORg counter=.
Cc1ccc2cc(COC(=O)c3ccncc3)c(=O)[nH]c2c1	.	.	.	.	.	/
CCOC(=O)N1CCC(NC(=O)c2cc(C)c3c(C)nn(-c4ccccc4)c3n2)CC1	.	.	.	19	.	.
COc1ccc(-c2ccc(-c3noc(-c4ccccc4)n3)c(OC)n2)cc1	.	.	.	21.9	.	18.0
C[C@H](O)[C@@H]1CN2CCc3c([nH]c4c(-c5ccc6c(c5)OCO6)cccc34)[C@@H]2C[C@@H]1N(C)C(=O)NC1CCCCC1	/	/	/	.	/	/
COC(=O)[C@]12C[C@H](CC(=O)NCc3cccs3)C(=O)N(Cc3ccc(Cl)cc3Cl)C1=C[C@H](C1CCCC1)O[C@@H]2C	/	/	/	.	/	/
CC(C)(O/N=C(\C(=O)N[C@@H]1C(=O)N2C(C(=O)O)=C(C[n+]3ccccc3)CSC12)c1csc(N)n1)C(=O)O (some centres not stated)	/	/	/	.	/	/
CC(=O)N/C(=N/c1nc(C)cc(C)n1)Nc1cccc(C)c1	.	.	.	.	.	/
Cc1ccc2nc(-c3ccc(NC(=O)CN4CCN(c5ccccn5)CC4)cc3)sc2c1	.	.	.	21	.	.
CCCCN(C(=O)c1ccc(-c2ccc(Cl)cc2)o1)c1c(N)n(CC(C)C)c(=O)[nH]c1=O	.	.	.	18	.	.
Cc1ccc(C(=O)C2=C(O)C(=O)N(c3ncccn3)C2c2ccc(Br)cc2)o1 (configuration not stated)	.	/	/	/	/	/
Cc1nc2ccc(C(=O)OCc3nnc(-c4ccccc4)o3)cc2nc1C	/	.	.	.	.	/
COc1ccc(C(=O)C2CCCN(Cc3cc(Cl)ccc3O)C2)c(OC)c1 (configuration not stated)	.	.	.	.	.	/
SMILES	VLA-4 inh	Exocytosis inh	ABCB6 inh MLPCN	Rev-erbA mod	PG9 binder	NR1D1 mod conf	others
Cc1cccc(CN2CCN(C3CN(Cc4cn(Cc5ccc(C(F)(F)F)cc5)nn4)S(=O)(=O)C3)CC2)c1 (configuration not stated)	/	/	/	.	.	/
C[C@@H]1CN(c2ccc(N3CCNC[C@H]3C)cc2C#N)CCN1Cc1ccccc1	/	/	/	.	.	/
COc1ccc2c(c1)c1nc3n(c(=O)c1n2CC(=O)Nc1cc(C)[nH]n1)CCS3	.	/	/	19	.	.
COc1ccc(CCNc2nc3ccccc3n3nnnc23)cc1OC	.	.	.	30	.	22
Cc1[nH]nc2c1C(c1ccccc1)N(Cc1ccccc1)C2=O (configuration not stated)	/	/	/	.	.	/
COc1ccc(/C=C/C(=O)NC(=S)N2CCN(c3ccccc3OC)CC2)cc1	.	.	.	48	.	39	RORg counter=.
N#CCC[C@@H]1CC[C@]2(CCCN(S(=O)(=O)C3CCCCC3)C2)O1	/	/	/	.	/	/
COc1ccccc1N(C(=O)CCl)c1cn(C(C)=O)c2ccccc12	.	.	.	.	.	/
O=C(c1ccc(F)cc1)n1ccc2ccc(-c3ccc4ccn(Cc5ccccc5)c4c3)cc21	/	/	/	.	/	/
CN(C)C(=O)c1c(NC(=O)c2ccccc2)sc2c1CCC2	.	.	.	.	.	/
CC1CN(c2ncnc3c2oc2ccccc23)CC(C)O1 (configuration not stated)	.	.	.	.	.	/
CC(=O)c1cn(CC(=O)Nc2ccc(C)c(C)c2)c2ccccc12	.	.	.	.	.	/
O=C1CC(O)C(Cc2ccccc2)N1 (configuration not stated)	/	/	/	.	.	/
COC(=O)c1ccc(Cn2ccc3ccc(-c4ccc5ccn(C(=O)c6ccc(C)cc6)c5c4)cc32)cc1	/	/	/	49.5	/	61.7	RORg counter=1.41
C/C(N)=C(/C#N)C(=O)CSc1cc(C)c2cc(C)cc(C)c2n1	.	.	.	50	.	27
O=C(OCCN1C(=O)c2cccc3c(N4CCOCC4)ccc(c23)C1=O)c1ccc(Cl)cc1	.	.	.	79	.	119	RORg counter=.
